Paper PMC7862700, “An all-to-all approach to the identification of sequence-specific readers for epigenetic DNA modifications on cytosine”

Legend:
Experiment in all cases: DAPPL (digital affinity profiling via proximity ligation, sequencing); 10 mM Tris-HCl pH 7.5, 50 mM NaCl, 1 mM DTT, 4% glycerol, room temperature, 30 min; GST-TFs on glutathione beads, 16-mer random dsDNA library, 0.1% formaldehyde crosslink after washing; high values mean tight binding
Conditions in all cases: protein: recombinant; tags: N-terminal GST; dsDNA, one strand shown
ERG = target: T1, ERG (Homo sapiens, UniProt P11308 1-479)
T1 sequence: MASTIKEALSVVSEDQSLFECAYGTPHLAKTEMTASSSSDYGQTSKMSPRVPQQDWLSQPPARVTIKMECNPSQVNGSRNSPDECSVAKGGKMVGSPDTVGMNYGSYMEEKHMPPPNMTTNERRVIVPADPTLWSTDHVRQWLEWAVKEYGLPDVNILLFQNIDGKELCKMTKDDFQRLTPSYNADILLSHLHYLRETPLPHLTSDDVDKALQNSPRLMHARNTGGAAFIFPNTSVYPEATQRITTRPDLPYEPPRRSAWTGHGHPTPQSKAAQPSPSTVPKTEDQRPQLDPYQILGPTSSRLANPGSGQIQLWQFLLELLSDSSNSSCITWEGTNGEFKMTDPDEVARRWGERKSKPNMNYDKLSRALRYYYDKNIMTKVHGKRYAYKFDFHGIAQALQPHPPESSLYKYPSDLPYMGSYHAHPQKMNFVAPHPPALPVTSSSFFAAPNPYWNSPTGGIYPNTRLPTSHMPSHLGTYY
How it was run: (§1)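 Pools were built from human transcription factors expressed in yeast as GST fusions, captured on glutathione beads and DNA-barcoded, along with a tag-only sample. Incubation with 200 nmole of a 16-mer random double-stranded DNA library lasted 30 min at room temperature in Tris/NaCl/DTT/glycerol buffer, and was followed by washing, 0.1% formaldehyde crosslinking, proximity ligation, PCR amplification and Illumina NextSeq500 sequencing. Binding signal is the quotient of each hexamer's read frequency for a factor and its frequency for the tag-only sample.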

EHF = target: T2, EHF (Homo sapiens, UniProt Q9NZC4 1-300)
T2 sequence: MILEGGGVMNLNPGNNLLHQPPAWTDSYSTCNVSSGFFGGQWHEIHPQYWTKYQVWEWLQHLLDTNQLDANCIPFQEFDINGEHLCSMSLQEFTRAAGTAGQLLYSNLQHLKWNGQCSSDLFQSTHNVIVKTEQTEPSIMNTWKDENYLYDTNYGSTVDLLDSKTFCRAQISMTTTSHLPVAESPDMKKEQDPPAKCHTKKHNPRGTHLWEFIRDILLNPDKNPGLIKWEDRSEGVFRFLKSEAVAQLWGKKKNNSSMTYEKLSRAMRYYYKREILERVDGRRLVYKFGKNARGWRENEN
How it was run: as §1

SPIB = SPIB (Homo sapiens, UniProt Q01892 1-262)
How it was run: as §1

ETV5 = ETV5 (Homo sapiens, UniProt P41161 1-510)
How it was run: as §1

ELF4 = ELF4 (Homo sapiens, UniProt Q99607 1-663)
How it was run: as §1

ELF3 = target: T3, ELF3 (Homo sapiens, UniProt P78545 1-371)
T3 sequence: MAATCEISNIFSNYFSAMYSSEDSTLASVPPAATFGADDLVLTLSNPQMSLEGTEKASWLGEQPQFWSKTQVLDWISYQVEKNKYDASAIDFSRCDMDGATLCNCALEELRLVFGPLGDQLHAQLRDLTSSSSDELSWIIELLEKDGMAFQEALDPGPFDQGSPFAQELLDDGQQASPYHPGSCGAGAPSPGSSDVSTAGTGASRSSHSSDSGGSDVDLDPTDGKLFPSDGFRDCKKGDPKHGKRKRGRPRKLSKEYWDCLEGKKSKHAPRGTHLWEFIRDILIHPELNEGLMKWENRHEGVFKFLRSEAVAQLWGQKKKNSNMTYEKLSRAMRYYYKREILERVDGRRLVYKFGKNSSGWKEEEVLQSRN
How it was run: as §1

ERF = target: T4, ERF (Homo sapiens, UniProt P50548 1-548)
T4 sequence: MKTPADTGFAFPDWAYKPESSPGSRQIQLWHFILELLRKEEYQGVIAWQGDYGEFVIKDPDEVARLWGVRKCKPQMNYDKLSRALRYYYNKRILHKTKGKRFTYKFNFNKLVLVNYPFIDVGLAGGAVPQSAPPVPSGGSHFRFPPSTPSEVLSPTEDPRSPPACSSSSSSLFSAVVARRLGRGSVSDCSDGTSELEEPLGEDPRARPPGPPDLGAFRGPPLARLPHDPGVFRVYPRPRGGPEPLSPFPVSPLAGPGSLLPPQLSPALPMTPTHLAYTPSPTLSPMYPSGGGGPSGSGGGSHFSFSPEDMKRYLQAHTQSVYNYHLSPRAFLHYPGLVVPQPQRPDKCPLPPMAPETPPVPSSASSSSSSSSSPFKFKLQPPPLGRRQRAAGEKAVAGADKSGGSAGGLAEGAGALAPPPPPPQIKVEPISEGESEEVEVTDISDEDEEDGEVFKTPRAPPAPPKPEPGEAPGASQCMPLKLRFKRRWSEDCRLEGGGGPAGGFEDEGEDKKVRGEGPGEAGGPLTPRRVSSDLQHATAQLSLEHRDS
How it was run: as §1

ETV3L = target: T5, ETV3L (Homo sapiens, UniProt Q6ZN32 1-361)
T5 sequence: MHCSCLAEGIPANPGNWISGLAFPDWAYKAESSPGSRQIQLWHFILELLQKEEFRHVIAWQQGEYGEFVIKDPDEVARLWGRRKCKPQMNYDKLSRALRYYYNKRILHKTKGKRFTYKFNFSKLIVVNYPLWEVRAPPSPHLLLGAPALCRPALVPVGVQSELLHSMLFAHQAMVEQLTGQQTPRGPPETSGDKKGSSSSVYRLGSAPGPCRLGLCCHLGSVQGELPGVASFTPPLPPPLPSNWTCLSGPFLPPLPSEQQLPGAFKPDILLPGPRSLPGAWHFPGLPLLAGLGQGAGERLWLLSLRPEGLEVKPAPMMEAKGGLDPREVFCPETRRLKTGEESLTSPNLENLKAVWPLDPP
How it was run: as §1

ETS2 = target: T6, ETS2 (Homo sapiens, UniProt P15036 1-469)
T6 sequence: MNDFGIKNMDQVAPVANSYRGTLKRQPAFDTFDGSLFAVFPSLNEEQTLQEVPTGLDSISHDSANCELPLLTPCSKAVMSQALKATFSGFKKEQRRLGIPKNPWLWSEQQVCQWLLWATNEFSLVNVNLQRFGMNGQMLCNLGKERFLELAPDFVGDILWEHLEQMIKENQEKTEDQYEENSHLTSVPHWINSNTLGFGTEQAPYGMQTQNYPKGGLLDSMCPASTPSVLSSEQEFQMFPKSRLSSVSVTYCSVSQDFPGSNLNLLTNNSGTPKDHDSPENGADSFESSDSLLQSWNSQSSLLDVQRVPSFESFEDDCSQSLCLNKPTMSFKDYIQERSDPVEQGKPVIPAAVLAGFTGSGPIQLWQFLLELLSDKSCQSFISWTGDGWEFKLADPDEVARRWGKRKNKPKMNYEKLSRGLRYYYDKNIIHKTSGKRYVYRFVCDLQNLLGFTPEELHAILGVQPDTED
How it was run: as §1

SPDEF = target: T7, SPDEF (Homo sapiens, UniProt O95238 1-335)
T7 sequence: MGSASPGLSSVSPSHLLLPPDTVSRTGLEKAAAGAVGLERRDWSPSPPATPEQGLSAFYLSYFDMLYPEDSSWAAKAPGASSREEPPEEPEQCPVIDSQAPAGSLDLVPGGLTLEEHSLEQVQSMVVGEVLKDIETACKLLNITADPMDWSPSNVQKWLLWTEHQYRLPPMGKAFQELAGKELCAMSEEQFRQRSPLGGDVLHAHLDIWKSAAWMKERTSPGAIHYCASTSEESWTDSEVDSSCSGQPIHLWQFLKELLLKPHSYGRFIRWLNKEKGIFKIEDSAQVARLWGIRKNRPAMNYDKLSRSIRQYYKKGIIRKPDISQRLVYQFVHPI
How it was run: as §1

ETV6 = ETV6 (Homo sapiens, UniProt P41212 1-452)
How it was run: as §1

Chain of ELF4 (Q99607 whole entry): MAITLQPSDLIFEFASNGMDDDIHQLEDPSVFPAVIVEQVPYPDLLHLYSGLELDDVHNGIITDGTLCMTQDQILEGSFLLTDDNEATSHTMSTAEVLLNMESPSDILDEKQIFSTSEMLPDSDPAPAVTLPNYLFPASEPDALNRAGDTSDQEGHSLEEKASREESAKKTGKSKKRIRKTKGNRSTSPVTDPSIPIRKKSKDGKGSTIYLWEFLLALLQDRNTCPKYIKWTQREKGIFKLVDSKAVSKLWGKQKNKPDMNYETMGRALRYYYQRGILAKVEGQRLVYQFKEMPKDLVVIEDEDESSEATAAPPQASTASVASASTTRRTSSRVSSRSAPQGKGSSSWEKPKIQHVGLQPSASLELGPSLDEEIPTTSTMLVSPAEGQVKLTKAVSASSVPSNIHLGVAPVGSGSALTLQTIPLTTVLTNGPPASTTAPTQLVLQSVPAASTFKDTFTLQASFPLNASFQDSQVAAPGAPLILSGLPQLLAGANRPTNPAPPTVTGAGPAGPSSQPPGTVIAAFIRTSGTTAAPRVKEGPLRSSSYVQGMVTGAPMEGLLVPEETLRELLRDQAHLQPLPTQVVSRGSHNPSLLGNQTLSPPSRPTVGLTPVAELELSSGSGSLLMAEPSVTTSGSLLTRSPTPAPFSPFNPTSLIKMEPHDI
Chain of SPIB (Q01892 whole entry): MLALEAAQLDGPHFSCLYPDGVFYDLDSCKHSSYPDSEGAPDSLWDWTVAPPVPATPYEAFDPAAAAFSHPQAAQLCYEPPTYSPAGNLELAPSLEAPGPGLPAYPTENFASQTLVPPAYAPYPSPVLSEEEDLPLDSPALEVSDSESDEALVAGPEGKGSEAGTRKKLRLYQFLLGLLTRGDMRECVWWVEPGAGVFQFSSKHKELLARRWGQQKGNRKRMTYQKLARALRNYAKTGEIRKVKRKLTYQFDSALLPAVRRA
Chain of ETV5 (P41161 whole entry): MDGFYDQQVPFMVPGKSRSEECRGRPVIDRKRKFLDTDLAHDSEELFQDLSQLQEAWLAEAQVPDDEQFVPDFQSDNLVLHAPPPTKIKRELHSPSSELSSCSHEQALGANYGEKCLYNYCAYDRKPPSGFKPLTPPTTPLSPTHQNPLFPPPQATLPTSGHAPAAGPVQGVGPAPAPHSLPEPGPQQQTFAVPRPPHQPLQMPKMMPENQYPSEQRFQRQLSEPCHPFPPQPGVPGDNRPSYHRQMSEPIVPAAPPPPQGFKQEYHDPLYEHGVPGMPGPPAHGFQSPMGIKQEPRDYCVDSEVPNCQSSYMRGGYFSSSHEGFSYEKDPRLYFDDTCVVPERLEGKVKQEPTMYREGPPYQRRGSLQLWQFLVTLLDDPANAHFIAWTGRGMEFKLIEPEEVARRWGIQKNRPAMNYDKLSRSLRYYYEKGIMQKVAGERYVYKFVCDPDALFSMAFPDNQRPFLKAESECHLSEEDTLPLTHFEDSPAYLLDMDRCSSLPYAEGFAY
Chain of ETV6 (P41212 whole entry): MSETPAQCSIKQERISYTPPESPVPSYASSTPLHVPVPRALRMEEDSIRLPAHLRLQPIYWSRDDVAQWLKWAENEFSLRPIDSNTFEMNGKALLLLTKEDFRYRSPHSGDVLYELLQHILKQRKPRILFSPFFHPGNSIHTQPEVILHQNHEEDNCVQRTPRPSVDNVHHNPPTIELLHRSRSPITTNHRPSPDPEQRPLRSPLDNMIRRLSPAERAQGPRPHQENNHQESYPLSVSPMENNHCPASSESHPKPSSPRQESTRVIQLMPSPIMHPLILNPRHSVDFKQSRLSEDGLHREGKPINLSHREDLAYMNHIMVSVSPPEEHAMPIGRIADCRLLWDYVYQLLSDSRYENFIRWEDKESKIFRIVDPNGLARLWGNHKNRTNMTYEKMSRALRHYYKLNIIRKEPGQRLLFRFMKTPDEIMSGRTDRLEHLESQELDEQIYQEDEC

In the case of TAGGAT, the binding signal (ERG) is reported as 1.07 fold enrichment (6-mer frequency, TF over GST control), the binding signal (EHF) is reported as 1.06 fold enrichment (6-mer frequency, TF over GST control) and the binding signal (SPIB) is reported as 1.03 fold enrichment (6-mer frequency, TF over GST control). For the same sequence, the binding signal (ETV5) was 1.03 fold enrichment (6-mer frequency, TF over GST control), the binding signal (ELF4) was 1 fold enrichment (6-mer frequency, TF over GST control) and the binding signal (ELF3) was 1.03 fold enrichment (6-mer frequency, TF over GST control). For the same sequence, the binding signal (ERF) was 1.02 fold enrichment (6-mer frequency, TF over GST control), the binding signal (ETV3L) was 1.06 fold enrichment (6-mer frequency, TF over GST control) and the binding signal (ETS2) was 1.03 fold enrichment (6-mer frequency, TF over GST control). For the same sequence, the binding signal (SPDEF) was 1.22 fold enrichment (6-mer frequency, TF over GST control) and the binding signal (ETV6) was 1.06 fold enrichment (6-mer frequency, TF over GST control).
